Rows were chosen to be rich in hits. Some 6.1% of all compounds tested hit in one or more screens of this group.
D3 ag = D3 dopamine receptor (human) agonism. P35462. max activation, %. actives 0.58% (n = 410,000). D3R DiscoveRx beta-arrestin cells, luminescence, 90 min. AID 652048; in the data active = max activation above about 30%; note: 0% is about no effect
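Agonist mode: compounds and dopamine controls were applied to plated cells for 90 min at 37 degrees C after an overnight attachment at 1500 cells/well. Luminescent read-out followed 30 - 60 minutes at room temperature with DiscoveRx detection reagent.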
DRD3 antagonist = D3 dopamine receptor (human) antagonism. P35462. D3R cells, DiscoveRx beta-arrestin luminescence, antagonist mode; hits give low values. max response, negative = inhibition, %. actives 2.5% (n = 360,000). AID 652054; in the data active = max response below about -50%; inconclusive = no clear call, values can overlap the other calls; note: % is set by controls: 0 for no effect and ±100 for the full control effect
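Cells plated overnight at 1500 cells/well, then exposed to library compounds with dopamine controls for 90 minutes at 37 degrees C. DiscoveRx reagent added for 30–60 minutes at room temperature; luminescence read, quantitative HTS format.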
D1 agonist = human D1 receptor agonism. HEK293 T-REx D1 cells, calcium flux, agonist mode. activation, % at 2 µM. P21728. AID 504660. actives 1% (n = 360,000); in the data active = activation above about 30%; note: 0% is about no effect
Target sequence (P21728 whole entry, looked up): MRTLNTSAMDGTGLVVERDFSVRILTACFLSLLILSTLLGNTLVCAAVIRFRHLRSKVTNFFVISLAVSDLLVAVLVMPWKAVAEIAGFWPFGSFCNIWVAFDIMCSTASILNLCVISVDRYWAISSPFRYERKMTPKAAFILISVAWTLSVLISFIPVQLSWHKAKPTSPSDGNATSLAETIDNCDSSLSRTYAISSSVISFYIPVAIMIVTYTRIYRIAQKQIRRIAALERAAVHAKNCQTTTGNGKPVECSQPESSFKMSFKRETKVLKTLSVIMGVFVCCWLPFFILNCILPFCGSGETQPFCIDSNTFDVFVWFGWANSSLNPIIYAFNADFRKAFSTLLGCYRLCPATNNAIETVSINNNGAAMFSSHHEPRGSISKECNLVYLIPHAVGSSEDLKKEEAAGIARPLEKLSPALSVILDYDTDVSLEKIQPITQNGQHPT
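Tetracycline-induced HEK293 TREx D1 cells, force-coupled to calcium signalling, were dye-loaded with a no-wash calcium kit. Compound was pin-added after a 10 s baseline. Fluorescence was read kinetically at 1 cycle/s for 180 s, with calcium rises flagged as agonism.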
D1 antagonist = antagonists of human D1 dopamine receptor; AID 504652; HEK293 TREx D1 cells, calcium flux, dopamine EC80; hits give low values; activity change, negative = inhibition, % at 10 µM; actives 3.2% (n = 360,000); in the data active = activity change below about -30%; note: % is set by controls: 0 for no effect and ±100 for the full control effect
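Calcium flux readout: force-coupled, inducible Hek293 Trex D1 line, cells induced overnight at 30 C with tetracycline, dye-loaded 30–90 min at RT. Antagonism scored against EC80 dopamine challenge given 180 s after compound.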
D1 PAM = potentiators of human D1 dopamine receptor. HEK293 TREx D1 cells, calcium flux, dopamine EC20 potentiation. potentiation, % at 10 µM. AID 504651. actives 0.036% (n = 360,000). P21728; in the data active = potentiation above about 30%; note: 0% is about no effect
Active calls of the source: *; ? = inconclusive; . = no result shown; ! = a repeat was not active.

SMILES	D3 ag	DRD3 antagonist	D1 agonist	D1 antagonist	D1 PAM
CCOC(=O)CN(Cc1sccc1C)C(=O)Nc1cccc(OC)c1	-3.9	0.0	0.5	-36.6*	-9.0
Oc1c(C(c2ccccn2)N2CCCCC2)cc(Cl)c2cccnc12 (stereo unspecified)	-21.5	-76.3*	1.6	-0.3	5.8
CSc1cccc(Nc2nc3c(S(=O)(=O)c4ccccc4)nnn3c3ccc(Cl)cc23)c1	2.9	.	-1.4	10.3	5.2
Cc1cc2c(s1)c1cnn(Cc3ccc(C(C)C)cc3)c(=O)c1n2C	.	.	4.0	1.6	-5.3
O=C(COc1ccccc1)Nc1nc2c(s1)CCCC2	-13.2	-77.4*	-2.2	11.1	-6.0
Cc1ccc(OCc2cc(=O)n3c4c(sc3n2)CCCC4)cc1C	8.9	.	0.3	2.9	2.0
Cc1nnc(SCC(=O)NC2CCCCC2)n1N	4.0	20.3	.	.	.
CC(C)Oc1cccc(C(=O)Nc2ccc3oc(-c4ccccc4)nc3c2)c1	3.7	.	8.2	-8.7	-0.1
O=C(Nc1nc(-c2ccc(Cl)cc2)cs1)C1CCCO1 (stereo unspecified)	-7.5	9.2	-0.6	-7.7	-6.7
COc1ccc(S(=O)(=O)NCc2ccccn2)cc1OC	1.4	-6.0	5.2	-5.4	-7.0
COc1cc(OC)cc(-c2sc3ccc(OC)cc3c2C#CC(C)(C)O)c1	35.8*	28.6	1.0	.	7.9
COc1ccc(O)c(CN2CCN(C/C=C/c3ccccc3)CC2)c1	-24.2	-76.3*	1.0	8.8	-8.9
COc1cccc(C(=O)N2CCN(Cc3cc(Br)ccc3OC)CC2)c1	-1.2	-83.6*	0.4	-7.9	2.4
COc1ccc(CC(=O)OCC(=O)N2CCCc3ccccc32)cc1	1.2	-22.8	3.9	-41.5*	-3.4
CCOC(=O)c1ccc(NC(=O)c2cc(=O)c3cc(CC)ccc3o2)cc1	3.5	.	-0.1	-4.6	0.8
COc1ccc(CN2CCN(Cc3cccc(Oc4ccccc4)c3)CC2)c(OC)c1OC	-35.1	-70.3*	11.1	1.1	-3.1
COc1cc2[nH]c(=O)c(C(=O)NCCCN3CCCCC3)c(O)c2cc1OC	-5.2	-56.9*	1.7	8.4	-5.3
Cc1cccc(-n2c(=O)c3c(c4cc(C)ccc4n3C)n(CC(=O)Nc3ccc(C)cc3C)c2=O)c1	2.4	.	1.3	7.7	-2.6
COc1ccccc1CNC(=O)CCCn1c(=O)c2ccccc2n(Cc2ccc(C)cc2)c1=O	-10.3	.	1.4	1.4	2.1
O=[N+]([O-])c1ccc(/C=N/NC(=S)Nc2ccccc2)o1	-1.2	-15.3	9.2	-2.6	-3.9
Cc1ccc(CCNC(=O)c2ccc3[nH]c(C)c(C)c3c2)cc1	2.4	.	0.1	-44.1*	-4.0
CC(=O)Nc1ccc(NC(=O)CSc2nnc(NC(=O)Cc3ccc(F)cc3)s2)cc1	3.9	-9.8	1.4	-52.6*	-19.6
CCc1c(C)c(C#N)c2nc3ccccc3n2c1NC	-3.2	2.8	0.7	18.3	-3.5
CCOC(=O)C1(CCOc2ccccc2)CCN(Cc2ccc(O)c(Cl)c2)CC1	-16.9	-68.8*	23.8	-39.1*	-6.5
Cc1c(O)ccoc1=O	17.1	1.5	-1.2	-1.1	-1.7
SMILES	D3 ag	DRD3 antagonist	D1 agonist	D1 antagonist	D1 PAM
CCOC(=O)c1ccc(N=c2sc(C(=O)OC)cc(=O)n2CCCN2CCOCC2)cc1	4.9	1.3	3.5	-40.5*!	-8.7
Cc1cc(F)ccc1N1CCC(N2CCN(C(C)C)C(CCO)C2)CC1 (stereo unspecified)	-16.1	-53.2*	3.7	-8.7	-5.0
COc1ccccc1OCCNC1CCCC1	-6.5	-76.3*	2.2	-5.7	-8.4
CCOC(=O)C1CCN(C(=O)Cn2nc(CC)n3c(cc4sccc43)c2=O)CC1	-13.3	.	1.1	-0.6	-4.5
Cc1cc2c(s1)c1cnn(Cc3c(F)cc(F)cc3F)c(=O)c1n2C	.	.	0.0	4.0	3.1
COC(=O)CCSc1cc([N+](=O)[O-])cc2c1c(C1OCCO1)nn2-c1ccccc1	-4.3	-8.0	18.5	-35.6*	4.5
O=C(CCn1c(=O)c2cccn2c2cccnc21)NCc1ccccc1Br	-14.4	.	1.0	8.5	-1.9
CC1Sc2ccc(S(=O)(=O)CCC(=O)N3CCN(c4cccc(Cl)c4)CC3)cc2NC1=O (stereo unspecified)	2.0	26.4	9.7	-42.1*	4.8
Nc1nonc1-c1nc2ccccc2n1Cc1c(Cl)cccc1Cl	16.7	.	2.3	7.4	1.9
OC(CC#CCN1CCCC1)(c1ccccc1)c1ccccc1	-22.5	-4.1	1.3	9.3	-5.8
CCOC(=O)c1[nH]c2c(c1Cc1ccccc1)C(=O)CC(c1ccc(C(C)(C)C)cc1)C2 (stereo unspecified)	-5.0	.	3.7	1.9	-0.6
CC1(C(=O)NC2CCN(Cc3ccccc3)CC2)CCN1Cc1cc2ccccc2o1 (stereo unspecified)	-11.2	-77.5*	.	.	.
O=[N+]([O-])c1ccc([S+](=O)([O-])N2CCN([S+](=O)([O-])c3ccc4c(c3)OCCO4)CC2)c([N+](=O)[O-])c1	.	.	-0.4	-25.3	3.2
CCC(=O)N1CCc2cc(S(=O)(=O)NC(C(=O)NCc3ccccc3)C(C)C)ccc21 (stereo unspecified)	-3.6	-76.8*	0.6	0.7	-2.7
O=C(C1CC(Cl)CN1S(=O)(=O)c1ccc(Cl)cc1)N1CCOCC1 (stereo unspecified)	3.0	6.7	-0.6	-36.2*	-5.2
O=C(CSc1nc(=O)n(Cc2ccccn2)c2c1CCC2)Nc1ccccc1	-0.6	.	2.5	-12.5	-5.5
COCC1CCN(Cc2cn(-c3ccccc3F)nc2-c2cc(C)sc2C)CC1	-30.4	-84.2*	-0.7	-6.3	-1.7
COc1ccc(-c2nnc3ccc(SC)nn23)cc1	14.3	-86.3*	-0.7	-4.5	2.4
COc1ccc(NC(=O)CCS(=O)(=O)c2nc(-c3cccs3)cc(C(F)(F)F)n2)cc1OC	-15.5	.	2.1	1.6	2.1
Cc1cc(C)cc(CC(=O)N2CCC2(C)C(=O)NS(=O)(=O)c2ccc(C#N)cc2)c1 (stereo unspecified)	70.4*	0.0	.	.	.
Cc1cc(C)c(NC(=O)C2CCN(c3nnc(C)c4c(C)n(-c5ccccc5)nc34)CC2)c(C)c1	-23.8	.	-0.3	7.7	1.4
C=CCNc1nc(NCCOc2ccccc2Cl)c2sc(-c3ccccc3)cc2n1	-13.3	-66.5*	.	.	.
CC(C)c1ccc(-c2nnn(Cc3nc4ccccc4s3)n2)cc1	-3.5	-72.0*	10.2	-4.9	2.0
CC(NC(=S)Nc1cccc(C(F)(F)F)c1)C(C)(C)C (stereo unspecified)	-2.3	-8.9	18.1	-34.6*	-8.9
Cc1[nH]c2ccccc2c(=O)c1CN1CCCCC1	-0.6	-16.4	2.0	-9.0	-6.0
Cc1ccccc1C(=O)Nc1ccccc1OCc1cc(=O)n2ccccc2n1	10.4	.	-1.3	16.8	-0.8
CSc1ccc(CCNC(=O)c2c(C)nn(-c3ccc(F)cc3)c2-n2cccc2)cc1	7.5	.	14.3	-13.4	-3.5

Screens from PubChem BioAssay.
